About 83,000 compounds went through this panel and 20% of them were active in at least one assay; those are over-represented in the sample as a whole.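 Treatment: one concentration, 48 hours, 96-well format. Scoring: percent growth, with anything below 10 considered active.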 Unmarked numbers belong to inactive results. Active and inactive are the calls of the source.

Test systems include SR leukemia; RPMI-8226 leukemia; OVCAR-8 ovarian; OVCAR-5 ovarian; SK-OV-3 ovarian; IGROV1 ovarian; OVCAR-3 ovarian; HS 578T breast; NCI/ADR-RES ovarian; T-47D breast; BT-549 breast; MDA-MB-435 melanoma; SW-620 colon; MCF7 breast; HCT-116 colon; HCC-2998 colon; KM12 colon.
Holding throughout (assay): NCI-60 one-dose screen, 48 h (100 = growth as untreated, 0 = no growth, -100 = all killed)
Settings in all cases: 10 µM unless noted

In the case of `Cn1cc(-c2nc(-c3cn(C)c4ncccc34)cs2)c2cc(F)ccc21`, the growth in the assay with SR leukemia was 22.4%; with RPMI-8226 leukemia, 38%; in the assay on OVCAR-8 ovarian it was 54.6%; with OVCAR-5 ovarian it was 56.3%; with SK-OV-3 ovarian, 57.4%; in the assay with IGROV1 ovarian it was 44.2%. The growth with OVCAR-3 ovarian was 1.46% (active); with HS 578T breast, 76.4%; with NCI/ADR-RES ovarian it was 10.8%; in the assay with T-47D breast, 48.1%; in the assay with BT-549 breast, 49%; in the assay on MDA-MB-435 melanoma, -15.1% (active). The growth in the assay on SW-620 colon was 26.9%; in the assay on MCF7 breast, 20%; in the assay with HCT-116 colon, 18.6%; in the assay with HCC-2998 colon, 53%; with KM12 colon, 22.2%.
For the compound `COc1ccc(NC(=O)c2ccc3c(c2)nc(-c2cc4ccccc4[nH]c2=O)n3-c2cc(C(C)(C)C)[nH]n2)cc1`, the growth in the assay on SR leukemia is 84.8%; with RPMI-8226 leukemia, 83.9%; with OVCAR-8 ovarian it was 97.6%; in the assay with OVCAR-5 ovarian it was 95.9%; with SK-OV-3 ovarian, 111%; with IGROV1 ovarian, 80.7%. Moreover, the growth was 100% in the assay with OVCAR-3 ovarian; 80.9% with HS 578T breast; 103% in the assay on NCI/ADR-RES ovarian; 78.9% in the assay on T-47D breast; 84.5% in the assay with BT-549 breast; 92.5% with MDA-MB-435 melanoma. Further, the growth was 102% in the assay on SW-620 colon; 81.3% in the assay with MCF7 breast; 86% in the assay with HCT-116 colon; 105% with HCC-2998 colon; 90.5% with KM12 colon.
In the case of `Oc1ccc(Nc2ccccc2)cc1`, the growth is 94.2% in the assay on SR leukemia; 97.5% with RPMI-8226 leukemia; 96% in the assay with OVCAR-8 ovarian; 123% with OVCAR-5 ovarian; 97.9% in the assay on SK-OV-3 ovarian; 101% in the assay with IGROV1 ovarian. Moreover, the growth is 94.2% in the assay with OVCAR-3 ovarian; 105% in the assay on HS 578T breast; 87.8% in the assay with NCI/ADR-RES ovarian; 91.7% with T-47D breast; 74% with BT-549 breast; 75.8% in the assay on MDA-MB-435 melanoma. The growth was 88.7% with SW-620 colon; 89.2% in the assay with MCF7 breast; 99.2% with HCT-116 colon; 107% in the assay with HCC-2998 colon; 79.1% in the assay with KM12 colon.
As for `CC(C)=CCC/C(C)=C/CC/C(C)=C/CSC[C@H](NC(=O)CCCCCN1CCN(C)CC1)C(=O)NC1CCCCCC1`, the growth was -20.1% (active) with SR leukemia; 51.8% in the assay on RPMI-8226 leukemia; 80.7% in the assay on OVCAR-8 ovarian; 68.7% in the assay on OVCAR-5 ovarian; 96.4% in the assay with SK-OV-3 ovarian; 69.8% with IGROV1 ovarian. In addition, the growth in the assay on OVCAR-3 ovarian was 76.6%; in the assay with HS 578T breast, 76.2%; with NCI/ADR-RES ovarian, 72.3%; in the assay with T-47D breast, 36.9%; in the assay on BT-549 breast it was 90.5%; in the assay on MDA-MB-435 melanoma it was 50.2%. The growth in the assay with SW-620 colon was -22.1% (active); with MCF7 breast, 7.39% (active); in the assay on HCT-116 colon it was -61% (active); in the assay on HCC-2998 colon, 19.3%; in the assay on KM12 colon, 66.1%.
On to `COc1ccc(C2CC(=O)c3c(nc4ccc(Cl)cc4c3N)C2)cc1` (centres undefined), for which the growth was 88.7% in the assay on SR leukemia; 103% in the assay with RPMI-8226 leukemia; 107% in the assay on OVCAR-8 ovarian; 95.4% in the assay on OVCAR-5 ovarian; 117% with SK-OV-3 ovarian; 99.7% in the assay with IGROV1 ovarian. The growth with OVCAR-3 ovarian was 112%; with HS 578T breast it was 115%; with T-47D breast, 109%; in the assay with BT-549 breast, 102%; in the assay on MDA-MB-435 melanoma, 93.6%; in the assay with SW-620 colon, 106%. In addition, the growth is 95.6% in the assay on MCF7 breast, 100% with HCT-116 colon, 111% in the assay with HCC-2998 colon and 103% with KM12 colon.
With `COCCNC1=C(Cl)C(=O)c2ccccc2C1=O`, the growth is 105% in the assay on SR leukemia; 90.4% in the assay with RPMI-8226 leukemia; 89.5% in the assay on OVCAR-8 ovarian; 107% in the assay on OVCAR-5 ovarian; 116% in the assay with SK-OV-3 ovarian; 126% in the assay on IGROV1 ovarian. Besides, the growth in the assay on OVCAR-3 ovarian is 116%; with HS 578T breast, 105%; in the assay on NCI/ADR-RES ovarian, 95.3%; in the assay on T-47D breast, 98.8%; in the assay on BT-549 breast it was 98.2%; in the assay on MDA-MB-435 melanoma it was 24.5%. The growth in the assay with MCF7 breast is 81.3%; in the assay with HCT-116 colon it was 86.8%; in the assay with HCC-2998 colon it was 95%; in the assay on KM12 colon it was 83.3%.
For `COC(=O)[C@@H]1[C@H]2C[C@H]3c4[nH]c5cc(OC)ccc5c4CCN3C[C@@H]2C[C@H](OC(=O)/C=C/c2ccnc(OC)c2)[C@H]1OC`, the growth was 73.1% in the assay on SR leukemia; 69.6% in the assay with RPMI-8226 leukemia; 88.4% in the assay with OVCAR-8 ovarian; 102% with OVCAR-5 ovarian; 96% in the assay on SK-OV-3 ovarian; 83.2% in the assay on IGROV1 ovarian. The growth in the assay on OVCAR-3 ovarian is 90.3%; in the assay on HS 578T breast it was 90.9%; in the assay with NCI/ADR-RES ovarian, 81.6%; in the assay with T-47D breast, 67.1%; with BT-549 breast, 81.2%; in the assay on MDA-MB-435 melanoma it was 97.5%. Further, the growth was 98.3% with SW-620 colon; 72.6% with MCF7 breast; 73.4% in the assay on HCT-116 colon; 105% in the assay on HCC-2998 colon; 98.8% in the assay on KM12 colon.
On to `COc1ccc(/C=C2\N=C(c3ccccc3)N(c3cc(OC)c(OC)cc3C(=O)N3N=C(C)CC3=O)C2=O)cc1`, for which the growth is 92.1% in the assay on SR leukemia; 47.7% in the assay on RPMI-8226 leukemia; 89.4% in the assay on OVCAR-8 ovarian; 103% with OVCAR-5 ovarian; 99.3% in the assay on SK-OV-3 ovarian; 99.8% in the assay with IGROV1 ovarian. Besides, the growth was 105% in the assay with OVCAR-3 ovarian; 91.7% with HS 578T breast; 78.6% with NCI/ADR-RES ovarian; 71.2% in the assay with T-47D breast; 90.1% with BT-549 breast; 93.4% in the assay with MDA-MB-435 melanoma. Moreover, the growth with SW-620 colon is 108%; in the assay on MCF7 breast, 89.7%; with HCT-116 colon, 89.6%; in the assay with HCC-2998 colon it was 113%; with KM12 colon, 91.1%.
